Assay outcomes (PubChem)
Only some compounds are listed: those with a hit (about 19% of all), similar ones and a draw of the others.
HT1080-NT tox: kills 2HG-producing HT-1080-NT fibrosarcoma cells. HT-1080-NT fibrosarcoma viability, CellTiter-Glo ATP luminescence, 48 h. Potency, µM (highest dose often 46.1 µM), usual class: cytotoxic. 360,000 tested, 1.6% active. AID 686970;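 also: NT is the 2HG producing partner of a matched IDH1 knockdown line; nearly all actives have a fitted effect of over 55% in size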
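Fibrosarcoma NT cells, 750 per well in 5% FBS RPMI, were exposed to compound for 48 hours. Viability: CellTiter-Glo luminescence.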
TDP1 cell noCPT: qHTS for Inhibitors of human tyrosyl-DNA phosphodiesterase 1 (TDP1): qHTS in cells in absence of CPT; Potency, µM (series often up to 46.2 µM), most hits filed as inhibitors; AID 686978, 2013; DT40 Tdp1-/- hTDP1 cells, no CPT, ATP luminescence, 48 h; 420,000 tested, 15% active; also: nearly all actives have a fitted effect of over 55% in size
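Chicken DT40 Tdp1-/- cells stably complemented with human TDP1 were seeded at 400 cells/well with DMSO in place of 20 nM camptothecin. After compound pinning, cells grew at least 48 hr at 37 °C; viability read by CellTiter-Glo luminescence.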
HT1080 IDH1KD tx: HT-1080 IDH1 knockdown cell toxicity (counter line) | HT-1080 IDH1 knockdown viability, ATP luminescence, 48 h | AID 686971 | Potency, µM (top dose mostly 46.1 µM), actives largely listed as cytotoxic | 360,000 tested, 2% active
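Assay cells: HT-1080 with IDH1 knockdown, 750 per well, RPMI/5% FBS. Exposure: 48 h at 37 °C following 2 h pre-incubation. Read: CellTiter-Glo luminescence; fitted concentration-response, curve class assigned.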
IL1B secr inh: inflammasome signaling inhibition, IL-1 beta readout; THP-1 LPS/ATP IL-1B secretion, AlphaLISA, 16 h; hits give low values; activity change, % at 57.5 µM; 360,000 tested, 4.7% active; in the data active = activity change below about -50%; inconclusive = mostly about -30% to -49%
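THP-1 cells pretreated 1 hr with compounds (up to 57.5 uM final), then stimulated with LPS (250 ng/mL final) plus ATP (1.25 mM final); secreted IL-1B measured by AlphaLISA after 16 hr, decreased signal indicating inhibition.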
DT40 TDP1 CPT: growth inhibition of DT40 Tdp1-/-;hTDP1 cells with camptothecin (screen for TDP1 inhibitors). AID 686979. Potency, µM (series often up to 46.2 µM), actives largely listed as inhibitors. 420,000 tested, 12% active. chicken DT40 Tdp1-/-;hTDP1 cells + 20 nM CPT, ATP luminescence, 48 h; also: nearly all actives have a fitted effect of over 55% in size
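Chicken DT40 Tdp1-/- cells stably complemented with human TDP1 were seeded at 400 cells/well in medium containing 20 nM camptothecin, exposed to pin-transferred compounds, and grown at 37 °C for at least 48 hr. Viability was read as ATP luminescence.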
Numbers stand for hits; - = inactive; ? = inconclusive; . = no result shown; [ ] = dose if it differs, or a comment. Unless noted, calls follow the shape of the dose curve; as a rule, active = well fitted curve in the direction sought with a large enough effect; inconclusive = small, poorly fitted or top-dose-only effect, or another doubt; inactive = no such curve, though single readings can be large; an effect the other way counts as inactive or inconclusive.

SMILES	HT1080-NT tox	TDP1 cell noCPT	HT1080 IDH1KD tx	IL1B secr inh	DT40 TDP1 CPT
COCCN1C[C@@H](CO)O[C@@H](n2cnc3c(N(C)C)ncnc32)C1	-	-	-	-	-
COCCn1c(=O)c(-c2cn(C)c3ccccc23)nc2cncnc21	.	-	.	.	-
CCn1c(CN2CCN(c3cccc(Cl)c3)CC2)nc2c1c(=O)[nH]c(=O)n2C	.	18µM	.	.	?
Cc1cc(S(=O)(=O)Nc2cc(C)c(O)c(C)c2)c(C)s1	?	2.9µM	?	-	2.6µM
Cc1cc(C)nc(SCCn2c(N(C)Cc3ccccc3)nc3c2c(=O)n(C)c(=O)n3C)n1	-	?	-	-	?
O=C(Cc1cccs1)NCCSc1c(-c2ccc(Cl)cc2)[nH]c2ccccc12	?	13µM	?	-	18µM
Cc1cc(=O)n(CC(=O)Nc2cc(Cl)ccc2C)c(C(C)C)n1	-	-	-	-	-
CC(=O)c1cc2c(cc1O)OC(C)(C)C=C2	.	-	.	.	-
CCOc1cc(/C=C/c2nc3ccccc3s2)ccc1OCC(=O)N1CCOCC1	-	20.6µM	-	-	-
CCOCCCNC(=O)c1c(NC(=O)c2cc(=O)c3cc(C)c(C)cc3o2)sc2c1CCC2	.	?	.	.	-
Cn1sc2ccccc2c1=O	?	1.6µM	?	-100	2.3µM
Cc1ccc(-n2ncc3c(N4CCN(CCO)CC4)ncnc32)cc1Cl	.	?	.	.	12µM
CCCc1ccc(S(=O)(=O)N2CCC(c3nnnn3-c3ccc(OC)cc3)CC2)cc1	.	-	.	.	-
Cc1ccc(NC2CCCN(C(=O)c3ccccc3-c3ncc[nH]3)C2)cc1C (configuration not stated)	-	-	-	-	-
CCn1c(=O)c2c(nc(SCC(=O)NC3CCCC3)n2C)n(C)c1=O	-	-	-	-	?
N#Cc1nccnc1S(=O)(=O)c1cccs1	21µM	1µM	?	-98	0.65µM
c1ccc(CN2CCC3(CCCc4ccccc43)CC2)cc1	?	16µM	16µM	-	?
c1cnc2c(c1)ccc1cccnc12	7.3µM	3.7µM	7.3µM	-	3.7µM
Cc1cc(C)nc(N/N=C/c2ccccc2OCc2ccccc2)n1	-	?	-	-	?
O=C(Nc1ccc(F)c(Cl)c1)c1cc(C2CCCCN2C(=O)CCc2ccccc2)on1 (configuration not stated)	-	?	-	-	15µM
O=C(N/N=C/c1cc(Cl)ccc1O)c1cccnc1	?	1µM	?	-	0.92µM
CC1CCN(C(=S)c2cn(Cc3ccc(F)cc3)c3ccccc23)CC1	-	23.1µM	-	-	?
O=C1CCCN1CCC12CC3CC(CC(C3)C1)C2	-	21µM	-	-	?
CCCC(=O)NNc1c2ccccc2nc2ccccc12	-	?	-	-	-
COc1ccc(Nc2nc(-c3ccccc3)nc3ccccc23)cc1	?	?	?	-94.9	?
SMILES	HT1080-NT tox	TDP1 cell noCPT	HT1080 IDH1KD tx	IL1B secr inh	DT40 TDP1 CPT
Cc1ccc(NC(=O)CN2CCC(NC(=O)c3ccccc3F)CC2)cc1C	-	-	-	-	?
O=C(/C=C\c1ccco1)NC(=S)Nc1ccccc1O	?	?	?	-	18µM
O=S(=O)(c1ccc(N=C2NN=C(c3cc(F)ccc3F)CS2)cc1)N1CCOCC1	?	6.5µM	16µM	-76	8.2µM
COCCNC(=O)C(=O)NNS(=O)(=O)c1ccc2ccccc2c1	-	?	-	-	?
Cn1c(=O)n(C)c2cc(N3CCOCC3)c(NC(=O)c3ccc(C(C)(C)C)cc3)cc21	.	?	.	.	-
Cc1c(NC(=O)c2cc(=O)c3cc(Cl)ccc3o2)c(=O)n(-c2ccccc2)n1C	.	-	.	.	-
CS(=O)(=O)Nc1ccc(F)cc1	-	-	-	-	-
C=CCOC(=O)C1=C(C)NC(SCC)=C(C#N)C1c1ccc(Cl)cc1 (configuration not stated)	9.2µM	0.52µM	8.2µM	-	0.73µM
COc1ccc(-c2nnn(CC(=O)Nc3ccc4c(c3)OCCO4)n2)cc1OC	-	-	-	-	-
CCOc1ccc(N(CC(=O)N2CCN(c3ccccc3OC)CC2)S(=O)(=O)c2ccc(C)cc2)cc1	-	21µM	-	-	?
Cc1ccc(-c2nnc(-c3ccccc3)o2)cc1	-	?	-	-	-
N#CCCn1c(=O)c(-c2cc(F)cc(F)c2)nc2cnc(N3CCOCC3)nc21	.	-	.	.	-
Cn1c2ccccc2c(=O)c2ccc(NCc3ccc4c(c3)OCO4)cc21	-	15µM	-	-	23µM
CS(=O)(=O)Cc1cc(Sc2ccccc2)nc(-c2ccncc2)n1	-	-	-	-	-
Cc1ccc(-c2nn(C(C)(C)C)c3ncnc(NS(=O)(=O)c4ccc([N+](=O)[O-])cc4)c23)cc1	-	18µM	-	-	21µM
ON=C1c2ccccc2-c2ccc(Br)cc21	-	23µM	-	-	29µM
O=C(Cn1cc(SCc2cccc(F)c2)c2ccccc21)N1CCCC1	.	21µM	.	.	?
COc1ccc(C(=O)Nc2cccc(OC)c2)cc1	-	?	-	-	-
Cc1nnc2ccc(-c3cccc(NS(=O)(=O)c4ccccc4[N+](=O)[O-])c3)nn12	?	15µM	?	-	23µM
O=C(Oc1cccc2cccnc12)c1ccc2c(c1)OCCO2	23.1µM	1.03µM	?	-	0.651µM
CCC(C)(C)c1ccc(OCCCC[n+]2cccc(C)c2)c(C(C)(C)CC)c1	6.5µM	0.92µM	4.1µM	-180	0.58µM
CCOC(=O)c1ccc(S(=O)(=O)NNC(=O)c2cccc(N(C)C)c2)cc1	-	-	-	-141.2	-
Cc1ccc(S(=O)(=O)N2CCCC(C(=O)N3CCCc4ccccc43)C2)cc1 (configuration not stated)	-	21µM	-	-	21µM
CC(=O)Nc1ccc(NC(=O)C2Cc3c(-c4cccc(NC(C)=O)c4)ccnc3O2)cc1 (configuration not stated)	-	-	-	-	-
CCN(CC)c1ccc(-c2nc(-c3ccncc3)no2)cc1[N+](=O)[O-]	.	15µM	.	.	13µM
SMILES	HT1080-NT tox	TDP1 cell noCPT	HT1080 IDH1KD tx	IL1B secr inh	DT40 TDP1 CPT
O=[N+]([O-])c1ccc2[nH]c(O)c(N=NC(=S)Nc3cccnc3)c2c1	-	-	-	-	-
CCOc1ccccc1NC(=S)NC1CC2CCC1C2 (configuration not stated)	-	21µM	-	-	?
CCCc1ccc(C(=O)NNC(=O)c2ccc(Br)cc2)cc1	-	-	-	-	-
COc1ccc(C(=O)Nc2ccc3ncccc3c2)cc1	-	?	-	-	5.8µM
Cc1nonc1C(=O)N/N=C/c1ccc(O)cc1O	?	3.7µM	2.1µM	-	3.3µM
O=C(CN1CCN(S(=O)(=O)c2ccc(F)cc2)CC1)Nc1ccc(Cl)cn1	-	-	-	-	-
